From PubChem
Only a sample is shown.
aSyn 5UTR act – Activators working through SNCA 5'UTR binding (MLPCN); alpha-synuclein 5'UTR reporter, activators screen; activity score, % (tested at 7.5 µM), hits read low; 300,000 tested, 7.1% active; in the data active means activity score below about -60%
* marks the source's active call; other numbers are inactive results.

SMILES	aSyn 5UTR act
CCn1cnc2cc(NCc3ccc(OC)cc3)ccc21	-100.7*
COc1ccc(NC(=O)O/N=C/c2ccccc2)cc1	-140.1*
Cc1ccc(Cn2nc(-c3ccccc3)nc2-c2ccccc2)cc1	-154.4*
Nc1ccccc1C(=O)N=Nc1[nH]c(N)c2ccccc12	-100.8*
Cc1cc(C(=O)COC(=O)c2ccc3c(c2)OCO3)c(C)n1CC1CCCO1 (stereo not drawn)	-68.3*
Cc1ccc(C(=O)NC(C)C2CC3CCC2C3)c(C)c1 (stereo not drawn)	-101.8*
O=C(c1cc(-c2ccc(F)cc2)on1)N1CCOCC1	-110.6*
Cc1ccc(NC(=S)NNC(=O)c2nn(C)c(C)c2Cl)cc1	-276.0*
COc1ccc(Cc2nc3ccc(C(=O)NCCSC)cc3o2)cc1	-97.5*
Cc1ccc(-c2nc(-c3ccncc3)no2)cc1Cl	-98.7*
Cc1cc2nc(-c3ccc[nH]c3=O)[nH]c2cc1C	76.5
COc1c(C(=O)NNC(=O)c2ccccc2)csc1Br	-82.4*
CC1CCN(CCNC(=O)c2ccc3c(=O)n(Cc4ccc(Cl)cc4)c(=S)[nH]c3c2)CC1	98.1
COc1ccc2c(c1)CCc1c(C(=O)NCc3cccnc3)noc1-2	-90.7*
CCCCOc1ccc(/C(N)=N/O)cc1	-73.2*
O=C(NNc1c2ccccc2nc2ccccc12)c1ccc(Cl)cc1	-79.9*
Cc1ccc(NC(=O)c2cc(-c3ccccc3)nn2-c2ccccc2)cc1	-97.6*
CCNC(=S)N/N=C/c1sc(N2CCCCC2)nc1-c1cccs1	-102.2*
O=C(COc1ccccc1)Nc1cccc(-c2cn3cccnc3n2)c1	-83.9*
N/C(=N\OC(=O)c1ccc(Cl)cc1Cl)c1ccccn1	88.8
O=C(Nc1cccnc1)c1ccc(-c2ccc(Cl)cc2)o1	-189.5*
O=C(Nc1cc(F)c(Br)cc1F)c1ccc(Cl)cc1	-152.3*
CC1=CN2C(=N)/C(=C/c3ccco3)C(=O)N=C2S1	-219.1*
COc1ccc(Cn2c(C3CC3)nc3ccc(NC(C)=O)cc3c2=O)cc1	-120.6*
Fc1ccccc1CSc1nnc(-c2ccccc2)o1	-152.3*
SMILES	aSyn 5UTR act
CC(C)(C)c1ccc(/C=C/C(=O)Nc2ccncc2)cc1	-77.1*
CCCCOc1ccc(-c2ncc(Cl)cn2)cc1	-88.9*
CCc1ccc(-c2cc(N)n(-c3ccccc3)n2)cc1	-121.0*
CC(C)(C)c1cc(Cl)c(O)c(NC(=S)NC(=O)c2cccnc2)c1	79.6
COc1cccc(COc2cc3ccccc3nc2C)c1	-95.8*
CN(CCCC1CCCC1)C(=O)CCc1nnc(-c2ccccc2)o1	-138.7*
O=C(O)Cc1sc(Nc2ccccc2)nc1-c1ccc(Cl)cc1	-149.4*
O=C(Nc1cccc(Cl)c1)c1ccc2c(c1)OCCO2	-123.3*
O=C(CSc1nnc(-c2ccccn2)o1)Nc1ccccc1	-70.8*
c1ccc(CN2CCC(Nc3nc(-c4cccs4)nc4ccccc34)CC2)cc1	61.8
Cc1nc2cc(-c3ccccc3)nn2c(C)c1CCC(=O)NCc1ccco1	53.4
Cc1ccc(NC(=O)c2ccc(CSc3nnc(-c4ccncc4)n3C)cc2)cc1	-108.2*
COc1ccc(NC(=O)c2ccc3c(c2)OCO3)cc1Cl	-144.8*
Cc1cc(C)n(-c2nc3ccccc3c(=O)n2OCC(=O)OCc2ccccc2)n1	62.0
Cc1cccc2sc(NNC(=O)c3cc(=O)c4ccccc4o3)nc12	-62.2*
O=C(NC(=S)Nc1ccccc1[N+](=O)[O-])c1ccccc1Cl	-94.2*
CCN(CC)CCCNc1oc(/C=C/c2ccccc2)nc1C#N	-63.8*
COc1ccc(NC(=O)N2CCCCCC2)cc1	-76.9*
CC(NC(=O)NC(=O)c1ccc(Cl)cc1Cl)C1CC1 (stereo not drawn)	-69.6*
Nc1c(C(=O)Nc2ccc3c(c2)OCCO3)nnn1CCc1ccccc1	-126.4*
CCOc1ccc(N2Cc3ccccc3C2)cc1	-119.9*
CC(C)(C)c1ccc(N2C(=O)Cc3c2nc(N)c(C#N)c3N)cc1	-108.9*
Cc1cc(C)c(-c2csc(NC(=O)/C=C/c3cccs3)n2)c(C)c1	38.4
O=C(N/N=C/C(Cl)=C\c1ccccc1)c1cccs1	-92.0*
COc1ccc(-c2nn(-c3ccccc3)cc2/C=N/NC(=O)c2cccc(S(=O)(=O)Nc3ccccc3Cl)c2)cc1	-77.5*
SMILES	aSyn 5UTR act
Cc1ccc(-n2ncc(Cl)c2C(=O)NCc2ccccc2)cc1	-83.1*
O=C(Nc1ccc2c(c1)OCO2)c1ccccc1	-119.8*
O=C(Nc1nccc(-c2cccs2)n1)c1cccs1	-91.8*
Cc1ccc(CCNC(=O)NC(C)(C)C)cc1	-94.2*
COc1ccc(C(=O)Nc2ccccc2C(=O)Nc2ccncc2)cc1	-104.6*
COc1ccccc1C(=O)O/N=C(\N)c1ccc(Cl)cc1	-263.7*
Cc1ccc2nsnc2c1NC(=O)c1ccc([N+](=O)[O-])o1	-173.5*
S=C1SCN(Cc2cccnc2)CN1Cc1cccnc1	-86.4*
Cc1cc(=O)oc2c(C(=O)/C=C\c3cccs3)c(O)ccc12	-89.1*
CN1CCN(C2Cc3ccc(F)cc3Sc3cc(F)c(Cl)cc32)CC1 (stereo not drawn)	102.2
CC(C)(C)c1ccc(-c2noc(CCC(=O)NCc3ccco3)n2)cc1	77.3
CS(=O)(=O)N(CC(=O)NCc1ccncc1)c1ccc(Cl)c(Cl)c1	-89.4*
O=C(Nc1ccc2cn[nH]c2c1)c1ccc(Cl)c(S(=O)(=O)N2CCOCC2)c1	-199.7*
O=C(Nc1nc2ccsc2c(=O)s1)c1ccc(F)cc1Cl	-117.3*
O=C(Nc1ccn(Cc2ccc(Cl)cc2)n1)c1ccc2c(c1)OCO2	-70.4*
Cc1cccc(NC(=O)/C=C/c2cccs2)n1	-108.5*
COCCN(Cc1nc(-c2ccc(-c3ccccc3)cc2)oc1C)C(C)C	-214.8*
CCN(CCn1cccn1)C(=O)c1cc(COc2ccccc2SC)on1	-89.7*
Oc1ccc(-c2nnc(-c3ccccc3)c(-c3ccccc3)n2)cc1	-201.3*
Cc1cc(CN(C)C(=O)c2cc(COc3ccc(C)c(C)c3)on2)on1	-158.9*
COCCNC(=O)CSc1nc(-c2ccccc2)cs1	-72.5*
O=C(Nc1ccc(SC(F)F)cc1)C12CCC(CC1)C2	-80.1*
O=C(Nc1ccc(Cl)cc1Cl)NC1CCCC1	-74.0*
O=C(Cn1nnc(-c2ccccc2F)n1)N1CCCCC1	-120.2*
CCn1cnc2cc(NCc3nc4ccccc4n3C)ccc21	-107.7*
SMILES	aSyn 5UTR act
O=C(Nc1cccc2ccccc12)c1cnccn1	-96.5*
O=C(COc1ccc(Br)cc1Cl)NC1CCCCC1	-161.5*
CC1=C(C)CC(C(=O)NCC(=O)c2ccccc2)C(C(=O)O)C1 (stereo not drawn)	-169.1*
N/C(=N\OC(=O)c1ccc2c(c1)OCO2)c1ccncc1	-101.7*
Cc1cccc(NC(=O)c2cc3c(s2)-c2c(C)cccc2OC3)n1	-143.5*
COc1cc(/C=C2\SC(=S)N(Nc3ccccc3)C2=O)ccc1O	-145.2*
Cc1ccsc1/C=N/NC(=O)c1ccc2ccccc2c1	-215.6*
Cc1csc(NC(=O)CSc2nnnn2C)n1	-67.7*
CCCOc1ccc(C(=O)Nc2cccnc2)cc1	-180.5*
CCCC(=O)n1nc(-c2ccc(C)cc2)nc1NCc1ccco1	-88.1*
c1ccc(-n2nnnc2Oc2ccc(-c3nnco3)cc2)cc1	-62.0*
Cn1cc(/C=N/n2cnc3scc(-c4ccc(Cl)cc4)c3c2=O)c2ccccc21	87.0
COc1ccc(N2CS(=O)(=O)/C(=C/N(C)C)C2=O)cc1	-92.9*
COc1ccc(/C=C2\SC(=S)N(CCCC(=O)Nc3ccc(O)cc3)C2=O)cc1	77.7
O=C(c1ccccc1)N1CCSc2sccc2C1=O	96.8
COc1ccccc1C(NC(C)=O)c1cc(Cl)c2cccnc2c1O (stereo not drawn)	67.5
